Source: PubChem
Sampled rows, rich in hits. Any-hit rate of the full collection: about 3.4%.
LGR2 antag: blocks bursicon-induced cAMP signaling via Drosophila LGR2. HEK293 LGR2, CRE-luciferase, bursicon-stimulated, 4 h. inhibition, % at 9.99 µM. 380,000 tested, 0.35% active. AID 720647;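 active = drop in luminescence signal, shown as inhibition above about 50% in the replicate tests, limit read from the data, passing the limit was not always enough; inconclusive = probably only some replicates passing the limit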;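 note: agonist challenge used bursicon conditioned medium at about half maximal strength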
rRNA inh HTS: inhibitors of bacterial rRNA selective over humanized ribosomes; E. coli WT GFP vs humanized-ribosome RFP mutants, fluorescence, 24 h; hits give low values; DMSO median 0, no signal -100; 350,000 tested, 1.6% active; AID 720706; GFP signal change (wild-type ribosome), % (concentration not given with the values);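 active = significant combined selectivity score with lowered wild-type GFP, culture density cut under 30%, mutant RFP and density less affected; inactive = any of these conditions unmet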
PGC1a acetyl inh: lowers PGC1a acetylation signal in U2OS cells; AlphaScreen anti-acetyl-lysine; with virally co-expressed GCN5 acetyltransferase; inhibition, % at 15.6 µM; 350,000 tested, 0.17% active; AID 651687;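 active = every replicate shows inhibition of at least 40%; inconclusive = mean inhibition at least 40% but some replicate below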;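 note: 0% = neutral control wells and 100% = positive control wells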
PAX8 reporter: PAX8 transcriptional activity inhibition | RMG-I TPO-luciferase reporter, SteadyGlo, 24 h | 360,000 tested, 1.2% active | inhibition, % at 12.6 µM;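 active = mean replicate inhibition at least 60% with every replicate also reaching 60%; inconclusive = only one of the two criteria is met; inactive = mean below 60% and not all replicates reaching 60%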;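 note: luciferase light reporting Pax8 driven TPO promoter activity; plate controls were median of neutral control wells for no effect and mitoxantrone controls for full effect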
SIRT5 block: inhibitors of human sirtuin-5 desuccinylase; Q9NXA8; Purified SirT5, succinyl-peptide AMC, trypsin-coupled fluorescence; inhibition, % at 15 µM; 330,000 tested, 1.1% active; in the data active = inhibition above about 15%; inconclusive = no clear call, values can overlap the other calls
Target sequence (Q9NXA8 whole entry, looked up): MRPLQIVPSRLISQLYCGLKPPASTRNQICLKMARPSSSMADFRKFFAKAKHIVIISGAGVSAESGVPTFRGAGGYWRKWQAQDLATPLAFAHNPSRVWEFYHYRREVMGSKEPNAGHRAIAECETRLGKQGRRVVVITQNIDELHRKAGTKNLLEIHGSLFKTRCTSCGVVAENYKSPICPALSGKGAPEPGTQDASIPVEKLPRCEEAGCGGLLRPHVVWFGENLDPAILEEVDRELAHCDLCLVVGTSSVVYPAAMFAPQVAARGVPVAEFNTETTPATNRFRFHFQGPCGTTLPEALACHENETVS
EWS-Fli inh: blocks EWS/Fli oncoprotein-driven transcription. A673 NR0B1-luciferase reporter, viability-normalised. inhibition, % at 12.6 µM. 350,000 tested, 0.67% active. AID 651661;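 active = mean inhibition of at least 50% after viability correction, with every replicate also passing that limit; inconclusive = mean reaches 50% but only one of two replicates passes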;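 note: firefly luciferase signal divided by Alamar Blue viability fluorescence both relative to DMSO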
DNA binder FP: binds DNA displacing acridine orange | shares compounds with EWS-Fli inh | salmon sperm DNA acridine orange fluorescence polarization | AC35, µM (top dose mostly 68 µM), for the others: at the highest dose activity change, negative = DNA binding | 640 tested, 2% active;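 active = fitted curve reaches a 35% signal fall AC35 below twice the sample's top valid tested dose, actives reach about 48 µM in these data; inactive = the rest, including activity in the rising direction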;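 note: lower polarization ratio signals compound binding to DNA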
The depositor's hits bear a star; u = inconclusive; x = not tested or not shown.

SMILES	LGR2 antag	rRNA inh HTS	PGC1a acetyl inh	PAX8 reporter	SIRT5 block	EWS-Fli inh	others
COc1cc2c(cc1OC)-c1c(OC)c(OC)cc3c1[C@H](C2)[N+](C)(C)CC3	-19	-25*	3	-14	x	-5
CC12CCC3C(CCC4(O)CC(O)CCC34C=NO)C1(O)CCC2C1=COC(=O)C1 (stereo not given)	x	x	34	109*	-3	74*	DNA binder FP=-4%
CCC(=O)N1[C@@H]2c3ccc(-c4ccc(F)cc4)c(=O)n3C[C@H]1[C@H](CO)[C@H]2C(=O)OC	-18	1	x	-3	-15	-2
CC=Cc1ccc2n(c1=O)C[C@H]1[C@H](CO)[C@@H](C(=O)N(C)C)[C@@H]2N1C (mixture of isomers)	-11	10	x	x	-2	-5
COC(=O)C1=C(N)Oc2cc(C)oc(=O)c2C12C(=O)Nc1ccccc12 (stereo not given)	14	-23*	6	17	-2	12
CN(CCc1ccccc1)Cc1ccccc1[N+](=O)[O-]	x	x	-14	x	x	x
CCOC(=O)c1c(C)n(C(C)C)c2ccc(OC)cc12	-11	-28*	-6	-22	-1	0
CSCCC(c1nnnn1-c1ccc2c(c1)OCCO2)N1CCC(n2c(=O)[nH]c3ccccc32)CC1 (stereo not given)	13	1	16	93*	19*	21
O=C1NCN(c2ccccc2)C12CCN(C(c1ccccc1)c1nnnn1-c1ccc3c(c1)OCCO3)CC2 (stereo not given)	2	-10	7	15	-3	-28
C[C@]12CC[C@H]3[C@@H](CC[C@]4(O)C[C@@H](O)CC[C@]34C=O)[C@@]1(O)CC[C@@H]2C1=CC(=O)OC1	84*	x	96*	111*	-2	79*	DNA binder FP=-4%
CCOC(=O)c1cccc(-[n+]2c(-c3ccccc3)cc(-c3ccccc3)cc2-c2ccccc2)c1	15	-54	x	89*	x	17
CC1OC(OC2C(O)CC(OC3C(O)CC(OC4CCC5(C)C(CCC6C5CCC5(C)C(C7=CC(=O)OC7)C(O)CC65O)C4)OC3C)OC2C)CC(O)C1O (stereo not given)	87*	x	x	-16	-1	46
CCCN1[C@@H]2c3ccc(-c4cccc(C(=O)N(C)C)c4)c(=O)n3C[C@H]1[C@H](CO)[C@H]2C(=O)OC	1	2	x	-6	4	12
O=C(Cc1ccccc1)N1CCCCN2[C@H](CO)[C@H](c3ccc(C#CC4(O)CCCC4)cc3)[C@H]2C1	7	0	-4	-3	2	7
CCN(CC)C(=O)COc1cc(C)cc2oc(=O)c3c(c12)CCCC3	-4	-28	-8	82*	-6	15
CC=Cc1ccc2n(c1=O)C[C@H]1[C@H](CO)[C@@H](C(=O)O)[C@@H]2N1S(=O)(=O)c1ccccc1C (mixture of isomers)	3	4	x	-8	-15	-7
CC(=O)O[C@H]1CCC2C3CCC4=CC(=O)CCC4=C3C=C[C@@]21C (stereo not given in full)	-26	-18*	4	8	-2	3
CN1[C@@H]2CN(CC(F)(F)F)C[C@H]1C2c1ccc(Br)cc1 (stereo not given in full)	x	-4	x	x	x	x
COc1ccc(-n2nnnc2C(c2cccc(OC)c2OC)N2CCC(n3c(=O)[nH]c4ccccc43)CC2)cc1 (stereo not given)	u	x	-3	30	-1	7
COc1ccc(-n2nnnc2C(c2ccnc3ccccc23)N2CCC(n3c(=O)[nH]c4ccccc43)CC2)cc1 (stereo not given)	-1	2	-1	3	3	6
COC(=O)[C@@H]1[C@@H](CO)[C@@H]2Cn3c(ccc(C4=CCCCC4)c3=O)[C@H]1N2CC1CCCCC1	13	-27	-2	x	-5	0
COC(=O)[C@]12OC[C@]34C([C@@H](O)[C@@H]1O)[C@]1(C)CC(=O)C(O)=C(C)[C@@H]1C[C@H]3OC(=O)[C@H](O)[C@@H]24 (stereo not given in full)	93*	15	x	-2	x	-20
NS(=O)(=O)c1ccc(-c2ccc(C=C3C(=O)NC(=S)NC3=O)o2)cc1	9	22	x	-16	35*	-6
O=S1(=O)N(CCN2CC=C(c3c[nH]c4cc(F)ccc34)CC2)c2cccc3c2N1CCC3	11	x	-1	85*	1	13
COC(=O)C[C@H]1CC[C@@H]2NC[C@H](O)COC[C@H]2O1	-13	1	-8	-29	x	-1
SMILES	LGR2 antag	rRNA inh HTS	PGC1a acetyl inh	PAX8 reporter	SIRT5 block	EWS-Fli inh	others
C[C@]12CCC3C(CCC4=CC(O)CC[C@@]43/C=N/O)C1(O)CCC2C1=CC(=O)OC1 (stereo not given in full)	82*	1	x	109*	6	69*	DNA binder FP=10%
Cc1cccc(-n2c(/C=C/c3ccc([N+](=O)[O-])o3)nc3ccccc3c2=O)c1	32	19	x	31	18*	38
COC(=O)[C@H]1[C@H](CO)[C@H]2Cn3c(ccc(C4=CCCC4)c3=O)[C@@H]1N2S(=O)(=O)c1cn(C)cn1	8	2	x	-2	-13	2
COc1cc2c3c(c1OC)-c1cc(O)ccc1CC3NCC2 (stereo not given)	x	x	4	x	x	x
CC(C)(C)n1cc(C(=O)c2ccc3ccccc3c2O)cn1	67*	4	-8	-62	-2	-2
COC(=O)[C@@H]1[C@@H](CO)[C@@H]2Cn3c(ccc(-c4ccc(OC)cc4)c3=O)[C@H]1N2C(=O)c1ccccc1F	-19	-3	x	-2	-68	-1
CS(=O)(=O)N1C[C@@H]2N[C@H](C1)C2c1ccccc1 (stereo not given in full)	x	0	x	x	x	x
CC(=O)OC1CC(OC2C(O)CC(OC3C(O)CC(OC4CCC5(C)C(CCC6C5CCC5(C)C(C7=CC(=O)OC7)C(O)CC65O)C4)OC3C)OC2C)OC(C)C1OC1OC(CO)C(O)C(O)C1O (stereo not given)	87*	20	u	104*	-7	63*	DNA binder FP=-3%
Cc1ccc(N2C(=O)NC(=O)/C(=C/c3ccoc3)C2=O)cc1	8	25	u	-1	18*	7
O=c1[nH]c2ccccc2n1C1CCN(C(c2ccccc2OC(F)(F)F)c2nnnn2-c2ccc3c(c2)OCCO3)CC1 (stereo not given)	46	4	-1	94*	-1	15
O=C(CF)NC(NC(=S)Nc1cccc([N+](=O)[O-])c1)C(Cl)(Cl)Cl (stereo not given)	-9	3	x	1	-4	12
COC(=O)C1=C(c2ccccc2OCc2ccccc2)C[C@@H]2CC[C@H]1N2C(=O)NCc1ccc(C(F)(F)F)cc1	33	12	0	-2	x	-6
CC(=O)OC1CC2(O)C3CCC4CC(O)CCC4(C)C3CCC2(C)C1C1=CC(=O)OC1 (stereo not given)	90*	0	65*	x	-3	63*	DNA binder FP=-11%
CC1=CC(O)C(O)C2(C)C1CC1OC(=O)C(O)C3C(C)C(O)C4(O)OCC13C42 (stereo not given)	x	x	4	x	x	x
O=C(Cc1ccccn1)N1CCCCN2[C@H](CO)[C@H](c3ccc(-c4ccccc4F)cc3)[C@H]2C1	-3	1	6	-10	11	7
